The values that follow come from PubChem BioAssay (NCI).

The panel holds about 79,000 compounds, 15% with a hit somewhere; the sample as a whole holds those more often. Calls of active or inactive are those of the source. Cut-off read from the data, not from the text of the source: active = growth inhibition above about 70%; inactive = the rest.

One experiment is described as follows: NCI Yeast Anticancer Drug Screen. Data for the bub3 strain (AID 167). As to conditions: S. cerevisiae bub3 mutant strain, at 50.0 µM, active compounds read high. In outline:
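Yeast carrying a defined mutation is treated with each compound, and growth is compared with that of vehicle-exposed cells to give inhibition.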
On to `NC(N)=NS(=O)(=O)c1ccc(NC(=O)c2cccn3c(=O)c4ccccc4nc23)cc1`, for which the growth inhibition was -9.4% (inactive).

Consider `S=c1cn[nH]c2ccccc12`, for which the growth inhibition is 49.6% (inactive).

As for `S=C1CNC(=S)CN1`, the growth inhibition was 10.8% (inactive).

Consider `CCCCN(CCCC)CC1OCCO1`, for which the growth inhibition was 2.7% (inactive).

Consider `COc1ccccc1Br`, for which the growth inhibition was -32.1% (inactive).

Take `CC1=C(C(=O)Nc2ccccc2C)C(c2ccco2)C(C(=O)Nc2ccccc2C)=C(C)N1C`: the growth inhibition is -9.6% (inactive).

As for `OC1CSCCSCCCSCCSC1`, the growth inhibition is 35.1% (inactive).

For the molecule `Cn1c(=O)c2c(ncn2CCSCC2=NS(=O)(=O)c3cc(S(N)(=O)=O)c(C(F)(F)F)cc3N2)n(C)c1=O`, the growth inhibition was 14.1% (inactive).

On to `COC(=O)C1(C(C(=O)c2ccccc2)c2ccccc2)NC(=S)NC(=O)C1C#N` (stereo not given), for which the growth inhibition was -15.4% (inactive).

As for `CCCC(=N)OCC`, the growth inhibition is 3.75% (inactive).

Regarding `COc1ccc(/C=N/N2CN(C(C)C(=O)O)B(NC34CC5CC(CC(C5)C3)C4)N=C2N)cc1OC` (stereo not given), the growth inhibition was 1.3% (inactive).

For the molecule `CCOC(=O)/C(=C\c1cccc(F)c1)C(C)=O`, the growth inhibition was 13.7% (inactive).

As for `COC1CCC2(C)C3CCC4C(=CCC5C(C)(C)C(=O)CCC45C)CC3(C)CCC2C1(C)C` (stereo not given), the growth inhibition is -2.2% (inactive).

Turning to `N#Cc1cnn(-c2ccccc2)c1N`, the growth inhibition is -4.3% (inactive).

For `COc1ccc(NC(=O)C(=O)C(C(=O)c2ccccc2)C2OC(=O)c3ccccc32)c([N+](=O)[O-])c1` (stereo not given), the growth inhibition was 28.4% (inactive).

Turning to `CC(C)CC(=O)OC1CCCCC1C1CCCCC1` (stereo not given), the growth inhibition was 13.4% (inactive).

As for `Cc1nc2c(-c3ccccc3)[nH]c(C)c2c(=O)o1`, the growth inhibition was -18.5% (inactive).

With `O=C(O)COc1cc2c(cc1Cc1ccc3c(c1)OCO3)OCO2`, the growth inhibition was 10.3% (inactive).

As to `COc1cc(C=O)cc(NC(C)=O)c1OC(C)=O`, the growth inhibition is 24.9% (inactive).

On to `Cc1ccc(S(=O)(=O)Oc2c([N+](=O)[O-])cc(-c3ccccc3)cc2[N+](=O)[O-])cc1`, for which the growth inhibition is 0.7% (inactive).

With `CCOC(=O)C(NC(=O)c1ccccc1)(N1CCN(c2cc3c(cc2F)c(=O)c(C(=O)O)cn3CC)CC1)C(F)(F)F` (stereo not given), the growth inhibition was -14.2% (inactive).

As for `CCC1CCC(Cc2ccncc2)CC1` (stereo not given), the growth inhibition is 13.4% (inactive).

In the case of `CCCC(=O)Nc1cc([N+](=O)[O-])c([N+](=O)[O-])cc1OC`, the growth inhibition was 13.8% (inactive).

Turning to `O=c1oc2ccc(Cl)cc2c(=O)n1-c1cc(Cl)ccc1[N+](=O)[O-]`, the growth inhibition is 0.45% (inactive).

Regarding `CCCCCCCCCCCCCC(N)=O`, the growth inhibition is -28.7% (inactive).

For `Cn1c(=O)c2c(-c3ccccc3)onc2n(C)c1=O`, the growth inhibition was 2.8% (inactive).

`Clc1cc(OCC23CC4CC(CC(C4)C2)C3)nc(OCC23CC4CC(CC(C4)C2)C3)n1`: the growth inhibition was 9% (inactive).

On to `O.[Cl][Pt].[NH-]CC[S-]`, for which the growth inhibition was 1.3% (inactive).

Turning to `CCOC(=O)c1ccc(CSc2ccc(OC)cc2)cc1`, the growth inhibition was 80.5% (active).

On to `N#Cc1sc2c(c1OC(=O)c1ccc(C(F)(F)F)cc1)c(=O)n(-c1ccccc1)c(=S)n2-c1ccccc1`, for which the growth inhibition is -6.2% (inactive).

Regarding `CSC(=N\N=C\c1c(F)cccc1Cl)/N=C/N(C)C`, the growth inhibition was -2.85% (inactive).

Turning to `CSc1nc(NCc2ccc(Cl)cc2)c2[nH]c(C)nc2n1`, the growth inhibition is 20.1% (inactive).

As to `CCCCCCCc1ccccc1`, the growth inhibition is 20.2% (inactive).

For `COc1ccc(CC(O)CN2CCC(CCN)CC2)cc1` (stereo not given), the growth inhibition is 23.6% (inactive).

For the molecule `Cc1n[nH]c(=O)[nH]c1=O`, the growth inhibition is -0.85% (inactive).

For `CC(=O)Oc1cccc(CN2CCc3ccccc3C2)c1`, the growth inhibition is 8.8% (inactive).

As for `CC(=O)Nc1cc(F)c(N)c(F)c1`, the growth inhibition was 0.05% (inactive).

For `Cc1ccc(C)c(OC(=O)Nc2ccccc2)c1`, the growth inhibition is -3.7% (inactive).

In the case of `O=C1C2C(C(=O)N1c1ccccc1)C1(Br)c3ccccc3C2(Br)C2C(=O)N(c3ccccc3)C(=O)C21` (stereo not given), the growth inhibition is -4.55% (inactive).

On to `CC1=C(C)C2C3C(=O)NC(=O)C3C1C1C3C(=O)NC(=O)C3C21` (stereo not given), for which the growth inhibition is 10.1% (inactive).

A short description of a further experiment: NCI Yeast Anticancer Drug Screen. Data for the mlh1 rad18 strain (AID 175). As to conditions: S. cerevisiae mlh1 rad18 strain growth inhibition; at 50.0 µM; active compounds read high. In a few lines: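 Growth inhibition of the yeast strain was measured after compound exposure and expressed relative to vehicle-treated controls. The strain carries defined defects in DNA damage repair.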
`NC(N)=NS(=O)(=O)c1ccc(NC(=O)c2cccn3c(=O)c4ccccc4nc23)cc1`: the growth inhibition was -20.9% (inactive).

For `S=c1cn[nH]c2ccccc12`, the growth inhibition was 37.6% (inactive).

For `S=C1CNC(=S)CN1`, the growth inhibition was -22.9% (inactive).

Consider `CCCCN(CCCC)CC1OCCO1`, for which the growth inhibition was -2.6% (inactive).

Regarding `COc1ccccc1Br`, the growth inhibition is -4% (inactive).

`CC1=C(C(=O)Nc2ccccc2C)C(c2ccco2)C(C(=O)Nc2ccccc2C)=C(C)N1C`: the growth inhibition was -8.8% (inactive).

Turning to `OC1CSCCSCCCSCCSC1`, the growth inhibition was 40.4% (inactive).

For `Cn1c(=O)c2c(ncn2CCSCC2=NS(=O)(=O)c3cc(S(N)(=O)=O)c(C(F)(F)F)cc3N2)n(C)c1=O`, the growth inhibition was 4.95% (inactive).

In the case of `COC(=O)C1(C(C(=O)c2ccccc2)c2ccccc2)NC(=S)NC(=O)C1C#N` (stereo not given), the growth inhibition is -9.7% (inactive).

Consider `CCCC(=N)OCC`, for which the growth inhibition was -5.05% (inactive).

On to `COc1ccc(/C=N/N2CN(C(C)C(=O)O)B(NC34CC5CC(CC(C5)C3)C4)N=C2N)cc1OC` (stereo not given), for which the growth inhibition was -6.4% (inactive).

As to `CCOC(=O)/C(=C\c1cccc(F)c1)C(C)=O`, the growth inhibition was 41.5% (inactive).

Regarding `COC1CCC2(C)C3CCC4C(=CCC5C(C)(C)C(=O)CCC45C)CC3(C)CCC2C1(C)C` (stereo not given), the growth inhibition was -12.1% (inactive).

Consider `N#Cc1cnn(-c2ccccc2)c1N`, for which the growth inhibition was -1.45% (inactive).

Regarding `COc1ccc(NC(=O)C(=O)C(C(=O)c2ccccc2)C2OC(=O)c3ccccc32)c([N+](=O)[O-])c1` (stereo not given), the growth inhibition was 8.1% (inactive).

Regarding `CC(C)CC(=O)OC1CCCCC1C1CCCCC1` (stereo not given), the growth inhibition was -4% (inactive).

In the case of `Cc1nc2c(-c3ccccc3)[nH]c(C)c2c(=O)o1`, the growth inhibition was -24.4% (inactive).

For the molecule `O=C(O)COc1cc2c(cc1Cc1ccc3c(c1)OCO3)OCO2`, the growth inhibition was 8.35% (inactive).

With `COc1cc(C=O)cc(NC(C)=O)c1OC(C)=O`, the growth inhibition is 9.95% (inactive).

With `Cc1ccc(S(=O)(=O)Oc2c([N+](=O)[O-])cc(-c3ccccc3)cc2[N+](=O)[O-])cc1`, the growth inhibition is 31% (inactive).

With `CCOC(=O)C(NC(=O)c1ccccc1)(N1CCN(c2cc3c(cc2F)c(=O)c(C(=O)O)cn3CC)CC1)C(F)(F)F` (stereo not given), the growth inhibition is -20.8% (inactive).

As for `CCC1CCC(Cc2ccncc2)CC1` (stereo not given), the growth inhibition was -0.9% (inactive).

In the case of `CCCC(=O)Nc1cc([N+](=O)[O-])c([N+](=O)[O-])cc1OC`, the growth inhibition is -3% (inactive).

For the molecule `O=c1oc2ccc(Cl)cc2c(=O)n1-c1cc(Cl)ccc1[N+](=O)[O-]`, the growth inhibition was 21.6% (inactive).

On to `CCCCCCCCCCCCCC(N)=O`, for which the growth inhibition was -18% (inactive).

Regarding `Cn1c(=O)c2c(-c3ccccc3)onc2n(C)c1=O`, the growth inhibition was 44.8% (inactive).

Turning to `Clc1cc(OCC23CC4CC(CC(C4)C2)C3)nc(OCC23CC4CC(CC(C4)C2)C3)n1`, the growth inhibition was -13.4% (inactive).

Consider `O.[Cl][Pt].[NH-]CC[S-]`, for which the growth inhibition was -2% (inactive).

Regarding `CCOC(=O)c1ccc(CSc2ccc(OC)cc2)cc1`, the growth inhibition was 78.6% (active).

`N#Cc1sc2c(c1OC(=O)c1ccc(C(F)(F)F)cc1)c(=O)n(-c1ccccc1)c(=S)n2-c1ccccc1`: the growth inhibition was 3.05% (inactive).

As for `CSC(=N\N=C\c1c(F)cccc1Cl)/N=C/N(C)C`, the growth inhibition is 4% (inactive).

Regarding `CSc1nc(NCc2ccc(Cl)cc2)c2[nH]c(C)nc2n1`, the growth inhibition is 6.45% (inactive).

On to `CCCCCCCc1ccccc1`, for which the growth inhibition is -6.5% (inactive).

For `COc1ccc(CC(O)CN2CCC(CCN)CC2)cc1` (stereo not given), the growth inhibition is -5.65% (inactive).

As to `Cc1n[nH]c(=O)[nH]c1=O`, the growth inhibition is 2.55% (inactive).

As to `CC(=O)Oc1cccc(CN2CCc3ccccc3C2)c1`, the growth inhibition was -24.1% (inactive).

In the case of `CC(=O)Nc1cc(F)c(N)c(F)c1`, the growth inhibition was -3.8% (inactive).

On to `Cc1ccc(C)c(OC(=O)Nc2ccccc2)c1`, for which the growth inhibition was -11.9% (inactive).

With `O=C1C2C(C(=O)N1c1ccccc1)C1(Br)c3ccccc3C2(Br)C2C(=O)N(c3ccccc3)C(=O)C21` (stereo not given), the growth inhibition is -2.55% (inactive).

On to `CC1=C(C)C2C3C(=O)NC(=O)C3C1C1C3C(=O)NC(=O)C3C21` (stereo not given), for which the growth inhibition was 17.1% (inactive).
